# Screens deposited in PubChem BioAssay by National Center for Advancing Translational Sciences (NCATS).
# Most compounds without a hit are left out; they make up all but 1.7% or so of the library.
# PTHR1 ag: activates the human parathyroid hormone receptor PTHR1; Q03431; HEK293 GP2 PTHR1 cells, GloSensor cAMP luminescence, 1 h; Potency, µM (top dose mostly 115 µM), for the others: at the highest dose activation, usual class: activators; 0.075% of 410,000 active; note: nearly all actives have a fitted effect of over 55% in size
# Target sequence (Q03431 whole entry, looked up): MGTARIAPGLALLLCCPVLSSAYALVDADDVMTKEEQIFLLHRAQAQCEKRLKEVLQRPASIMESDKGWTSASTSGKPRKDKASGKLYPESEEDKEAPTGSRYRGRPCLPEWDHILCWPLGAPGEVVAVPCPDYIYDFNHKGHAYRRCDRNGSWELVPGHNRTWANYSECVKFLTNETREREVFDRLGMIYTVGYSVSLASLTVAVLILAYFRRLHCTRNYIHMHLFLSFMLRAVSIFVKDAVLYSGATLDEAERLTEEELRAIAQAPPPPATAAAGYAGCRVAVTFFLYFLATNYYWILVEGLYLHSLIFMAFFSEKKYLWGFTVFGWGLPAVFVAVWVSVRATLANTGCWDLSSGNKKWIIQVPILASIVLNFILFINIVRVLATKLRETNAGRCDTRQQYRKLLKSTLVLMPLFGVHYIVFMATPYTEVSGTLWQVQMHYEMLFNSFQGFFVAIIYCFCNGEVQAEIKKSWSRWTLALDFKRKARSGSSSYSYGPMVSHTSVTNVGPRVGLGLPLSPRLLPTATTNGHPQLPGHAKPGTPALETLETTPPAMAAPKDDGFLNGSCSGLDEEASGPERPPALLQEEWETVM
#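 HEK-293-derived GP2 cells expressing PTHR1 and a GloSensor cAMP reporter, 3,000/well, plated overnight, given luciferin plus IBMX (each 0.5 mM as added) for 1 h at 37 °C, then compound for 1 h at 37 °C. Luminescence was read after 15 min at room temperature.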
# GLP1R ag: GLP-1 receptor (human) agonism | 0.007% of 380,000 active | AID 624172 | Potency, µM (top dose mostly 45.6 µM), inactives show at the highest dose activation, most hits filed as activators | HEK293 GLP-1R CRE-luciferase, luminescence, 4-6 h; cells express a hypersensitive GLP-1R form; note: % of control where 0% means no effect
# HEK293 tox: cytotoxicity in counter-screen for GLP-1R inverse agonists; HEK293 cAMP-luciferase reporter cells, luminescence, 24 h; Potency, µM (highest dose often 38.3 µM), without a hit: at the top dose activity change, negative = inhibition, hits mostly inhibitors; 0.13% of 410,000 active; AID 624418;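 note: loss of luciferase light is scored as toxicity; % is set by controls: 0 for no effect and ±100 for the full control effect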
#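 Step one: seed cells (200 cells/uL, DMEM with 10% Nu serum, 1% pen-strep). Step two: 12-hour incubation at 37 deg C. Step three: pin 23 nL compound, incubate 24 hr. Step four: add luciferase reagent, read luminescence 12 min later.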
# GLP-1R inv ag: inverse agonists of human GLP-1 receptor. HEK293 GLP-1R CRE-luciferase, luminescence, 24 h; GLP-1R form is constitutively active. 1.6% of 410,000 active. Potency, µM (highest dose often 38.3 µM), without a hit: at the highest dose activity change, negative = inhibition, usual class: inhibitors; note: % is set by controls: 0 for no effect and ±100 for the full control effect; nearly all actives have a fitted effect of over 55% in size
#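 Luminescence readout: a drop in cAMP-driven luciferase signal flags inverse agonism at a constitutively active GLP-1R stably expressed in HEK293. Compound exposure lasted 24 hr at 37 deg C, 5% CO2.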
# Numbers without * were called inactive; i = inactive; ? = inconclusive; / = not tested or not shown; [ ] = remark or other dose. Calls come from the whole dose curve; as a rule, active = well fitted curve in the direction sought with a large enough effect; inconclusive = small, poorly fitted or top-dose-only effect, or another doubt; inactive = no such curve, though single readings can be large; an effect the other way counts as inactive or inconclusive. Potency is the fitted concentration of half-maximal effect.
SMILES,PTHR1 ag,GLP1R ag,HEK293 tox,GLP-1R inv ag
O=C(Nc1ccc(S(=O)(=O)N2CCCCC2)cc1)C1CCN(C(=O)c2ccco2)CC1,-45%,6%,1%,?
COc1cc(C(=O)N2CCc3ccccc32)cc(OC)c1OC,i,-4%,-4%,-27%
O=C(OCCOc1ccc(Cl)cc1)c1cc(S(=O)(=O)N2CCCCC2)ccc1N1CCOCC1,-32%,17%,-4%,10µM*
COc1ccc(CN2CCc3nc(N4CCN(c5ccc(F)cc5)CC4)ncc3C2)c(OC)c1OC,-73%,/,-3%,6%
CCOC(=O)C1=C(N)Oc2ccc3ccccc3c2C1c1ccc(O)cc1 (centres undefined),-21%,-1%,15%,?
NS(=O)(=O)c1ccc(NC(=O)Nc2ccc(S(N)(=O)=O)cc2)cc1,?,0%,12%,0%
Cc1ccccc1N1C(=O)c2cc(N)ccc2N/C1=C\F,/,18%,/,/
O=C(NCCCN1CCN(c2ccccc2F)CC1)c1sc2ncccc2c1-n1cccc1,i,/,-1%,-22%
COc1ccc(-c2nc3ccccc3n2Cc2ccc(C)cc2)cc1,-13%,3%,-26%,?
Cc1ccc2c(c1)c1c(c(=O)n(Cc3ccccc3)c(=O)n1Cc1cccc(F)c1)n2C,i,-1%,0%,18%
C=Cc1ccc(Cn2c(SCC(=O)N3CCN(c4ccc(F)cc4)CC3)nc3ccccc32)cc1,i,/,7%,-10%
O=C(Nc1ccc2c(c1)OCCO2)c1cccc(Cl)c1Cl,-21%,-2%,-12%,11µM*
CCN1CCN(c2cc(C)c3cc(NC(=O)c4ccc5c(c4)OCO5)ccc3n2)CC1,-6%,-1%,?,10%
Cn1ncc2c(=S)nc(Cl)[nH]c21,i,4%,?,10µM*
Cc1ccc2[nH]c3c(=O)n(CC(=O)N4CCCC(C)C4)ncc3c2c1 (centres undefined),i,/,-5%,7%
CCOc1ccccc1NC(=O)CSc1nc2ccccc2nc1Cc1ccc(C)cc1,i,-1%,2%,0%
FC(F)(F)c1cccc(N2CCN(C(=S)NC3CCCCC3)CC2)c1,-27%,-1%,-29%,?
C[C@@H](CSc1ccc(Br)cc1)CN1CC[C@H](NC(=O)OCc2ccccc2)CCC1=O,i,-6%,-3%,?
OCc1cccc(-c2cnc3c(Nc4cccc(OC(F)(F)C(F)F)c4)nccn23)c1,-49%,-22%,-19%,13µM*
Cc1cccc(C)c1OCC(=O)Nc1oc(-c2ccccc2)c(-c2ccccc2)c1C#N,-34%,-17%,?,10µM*
Cn1cnnc1Sc1ccc(C(=O)OCC(=O)NC2CC2)cc1[N+](=O)[O-],25%,8%,6%,3%
C=CCOC(=O)C1=C[C@@H](c2ccc(C(F)(F)F)cc2)[C@H](CCCO)[C@@H](OCC)O1,-2%,13%,-67%,6.3µM*
COc1ccc(CCC(=O)NCCOc2ccc(C)cc2)cc1,i,2%,-3%,1.8µM*
Cc1ccc2c(c1)C(O)(c1c(C)[nH]c3ccccc13)C(=O)N2 (centres undefined),-6%[57.5 µM],-8%,-12%,3.2µM*
O=C(c1cc(Cl)nc2ccccc12)N1CCN(S(=O)(=O)c2cccc(C(F)(F)F)c2)CC1,-12%,8%,-3%,11µM*
SMILES,PTHR1 ag,GLP1R ag,HEK293 tox,GLP-1R inv ag
COc1ccc(NC(=O)c2cccc(N3C(=O)NC4CC3(C)Oc3ccccc34)c2)cc1 (centres undefined),i,-4%,-29%,4µM*
c1ccc(Cn2nnnc2C(c2cccs2)N2CCSCC2)cc1 (centres undefined),i,0%,10%,-29%
CCCC(CC)Sc1nc2c([nH]1)c(=S)n(C)c(=O)n2C (centres undefined),-32%,3%,0.89µM*,?
Cc1ccc(NC(=O)CN2C(=O)COc3ccc(S(=O)(=O)N4CCCCCC4)cc32)cc1Cl,-10%,/,-20%,?
Cn1c(=O)c(NC2CCCCC2)c2c3c(cccc31)C(=O)c1ccccc1-2,i,-2%,i,10µM*
CCCn1c(=O)sc2cc(NC(=O)c3ccc(OC)c(Br)c3)ccc21,-40%,1%,-31%,10µM*
Clc1cccc(-c2nc(NCCN3CCOCC3)c3ccccc3n2)c1,-7%,17%,-19%,7.1µM*
COc1ccc(-c2noc(C3CC(=O)N(c4ccc(C)c(F)c4)C3)n2)c(OC)c1 (centres undefined),-5%,/,-3%,4%
N#Cc1c(N2CCN(c3ccc(F)cc3)CC2)nc(N)c2c(N)nc3c(c12)CC(=O)N3C1CC1,i,0%,-14%,2%
Cc1ccc(C)c(NC(=S)N/N=C2\CCc3ccccc32)c1,-32%,-1%,?,?
Cc1ccc(-c2cn(-c3ccc(Cl)cc3)c(S(=O)(=O)CC(=O)Nc3ccccc3)n2)cc1,-51%,/,-21%,?
Cc1c(C(=O)N2CCC(C)CC2)c(S(=O)(=O)Nc2cccc(C(F)(F)F)c2)c(C)n1C,-29%,/,-16%,?
Cc1onc(-c2ccccc2)c1C(=O)OCC(=O)Nc1ccc(OC(F)(F)F)cc1,-37%,-7%,-16%,?
O=c1cc2c(nn1Cc1ccc(Cl)cc1Cl)-c1ccccc1CC2,-87%,28%,69%,?
COc1ccc(C(C)C)cc1S(=O)(=O)N1CCN(c2ccccc2)CC1,-73%,-2%,0%,8.9µM*
CCCCNC(=O)Cn1c(=O)cc(C)c2c(C)nn(-c3cccc(Cl)c3C)c21,4%,/,2%,-8%
CCCSS/C(CCO)=C(/C)N(C=O)Cc1cnc(C)nc1N,/,-3%,/,/
CC(C)c1ccc(CN2CCN(C(=O)CCl)CC2)cc1,-36%,-5%,?,5.6µM*
Cc1ccc(C)c(S(=O)(=O)NCc2ccc(C(=O)N3CCC(Cc4ccccc4)CC3)cc2)c1,i,4%,-28%,10µM*
Cc1ccccc1C(=O)Nc1ccnn1C1CCN(Cc2c(C)n(C)c3ccccc23)CC1,i,13%,-21%,11µM*
COc1cccc(N/C(SCc2ccccc2Cl)=C(/C#N)C(=O)NCc2cccs2)c1,-16%,-1%,12%,-3%
CCN1CCN(C(=O)c2ccc(-c3nc4ccccc4s3)s2)CC1,-52%,20%,12%,?
CCCc1cc(C(=O)N(C2CCCCC2)C2CCCCC2)no1,-3%,-6%,-2%,8.9µM*
CSc1ccc(/C=N/n2c(C3CCCCC3)n[nH]c2=S)cc1,i,20%,0%,?
Cc1ccc(Cl)cc1N1CCN(C(=O)CCS(=O)(=O)c2ccc3c(c2)oc(=O)n3C)CC1,-22%,/,-2%,-8%
S=c1nc2ccccc2c2nc(-c3ccccc3Cl)[nH]n12,-10%,-5%,-48%,?
